Experimental data published in PubChem BioAssay AID1211 (NMMLSC, 2008).
The source made the active and inactive calls. How the calls were made is not given here.

Molecular target: Estrogen receptor (Homo sapiens) (UniProt P03372)
Test: displacement of fluorescent estrogen from ERalpha – cell-based, Cos7 ERalpha-GFP, flow cytometry, primary screen (AID 1211);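 further: 0% = DMSO vehicle wells and 100% = no E2-Alexa633 signal left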
Conditions: fluorescent ligand competition, at 10 µM, stronger effect = higher value

Sequence of Estrogen receptor (Homo sapiens) (P03372 whole entry, looked up): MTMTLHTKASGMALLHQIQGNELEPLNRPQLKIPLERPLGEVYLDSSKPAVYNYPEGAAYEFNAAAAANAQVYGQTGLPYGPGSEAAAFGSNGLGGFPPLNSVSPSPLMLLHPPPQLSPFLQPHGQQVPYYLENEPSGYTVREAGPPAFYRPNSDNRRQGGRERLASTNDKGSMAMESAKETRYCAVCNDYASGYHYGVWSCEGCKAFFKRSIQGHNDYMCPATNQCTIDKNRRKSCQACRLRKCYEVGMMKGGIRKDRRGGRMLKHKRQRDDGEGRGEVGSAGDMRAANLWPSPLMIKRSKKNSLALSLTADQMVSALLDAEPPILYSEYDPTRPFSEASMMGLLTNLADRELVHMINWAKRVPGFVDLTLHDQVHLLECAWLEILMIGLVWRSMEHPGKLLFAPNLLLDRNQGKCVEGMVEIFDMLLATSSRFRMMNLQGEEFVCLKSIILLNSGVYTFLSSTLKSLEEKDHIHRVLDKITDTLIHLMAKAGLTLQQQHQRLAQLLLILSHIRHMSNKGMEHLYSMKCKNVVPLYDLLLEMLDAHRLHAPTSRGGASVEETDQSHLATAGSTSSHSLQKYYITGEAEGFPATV

Inhibition of ligand binding, inactive:
CCCOc1cc2oc(=O)c3c(c2cc1CC)CCCC3 0%, CCOC(=O)c1ccc2c(c1)C1C=CCC1C(C(=O)O)N2 (stereo not drawn) 51%, COCCCn1c(Cc2csc(Nc3cccc(Cl)c3)n2)nnc1SCC(=O)OC1CCCCC1 37%, O=c1c(C(c2ccc(O)cc2)c2c(O)nc3n(c2=O)CCS3)c(O)nc2n1CCS2 7%, COc1ccc(C2(CNCC(N)=O)CCCC2)cc1OC 10%, CCCCCCc1cc2c3c(c(=O)oc2cc1OCC(=O)OC)CCC3 0%, Cc1oc2ccc(OCC#N)cc2c1C(=O)OC(C)C 0%, CCOc1cc2c(c([N+](=O)[O-])c1)NC(c1ccc(Br)cc1)C1CC=CC21 (stereo not drawn) 0%, O=C(O)c1cc(-c2ccc(O)cc2)nc2ccccc12 5%, CCc1cc2c3c(c(=O)oc2cc1OCC(=O)O)CCCC3 10%, CCOc1cc2c(c([N+](=O)[O-])c1)NC(c1ccccc1)C1CC=CC21 (stereo not drawn) 12%, Cn1cccc1/C=C1\SC(=O)N(c2ccc(O)cc2)C1=O 45%, COc1cc(C2CC(=O)Nc3c2ccc2ccccc32)cc(Cl)c1O (stereo not drawn) 0%, CC(=O)N1c2ccc3ccccc3c2C2C=CCC2C1c1ccc(Br)cc1 (stereo not drawn) 48%, O=c1oc2cc(O)c(Cl)cc2c2c1CCCC2 0%, O=c1cc(CSc2nnnn2-c2ccccc2)nc(Nc2ccc(F)cc2)[nH]1 26%, COc1cc(/C=N/N2CCN(C3c4ccccc4-c4ccccc43)CC2)cc(OC)c1O 0%, O=C(Oc1cccc(-c2cnc3ccccc3n2)c1)c1ccco1 12%, O=[N+]([O-])c1ccc(Cl)c2c1C1C=CCC1C(c1ccccn1)N2 (stereo not drawn) 53%, CCOC(=O)COc1cc2oc(=O)c3c(c2cc1CC)CCCC3 0%, CC1CCC2(C)c3[nH]c4ccccc4c3CCN2C1=O (stereo not drawn) 0%, CC(C)COc1ccc2c(c1)c1c3n2CCNC3CCC1 (stereo not drawn) 22%, O=C(O)COc1cc2oc(=O)c3c(c2cc1Cl)CCCC3 0%, COc1ccc(C2CC(=O)Nc3ccccc3S2(=O)=O)cc1OC (stereo not drawn) 0%, CC1(C)Cc2[nH]c(=O)c(C(=O)O)cc2CO1 2%, Oc1ccc(C=Nc2ccc(N3CCOCC3)cc2)c(O)c1 30%, CC(C)CN(Cc1c(O)ccc2c3c(c(=O)oc12)CCC3)CC(C)C 6%, COc1cc(C2C(C#N)=C(N)Oc3cc(C)oc(=O)c32)cc2c1OCO2 (stereo not drawn) 9%, N#Cc1ccc(-c2cccnc2)nc1SCC(=O)Nc1sc2c(c1C#N)CCC2 15%, CCCCCCc1cc2c3c(c(=O)oc2cc1OCC(=O)O)CCCC3 1%, COC(=O)c1ccc2c(c1)C1C=CCC1C(c1cccc([N+](=O)[O-])c1)N2 (stereo not drawn) 10%, COc1ccc2c(c1)C1OCCC1C(c1ccco1)N2 (stereo not drawn) 46%

Inhibition of ligand binding, active:
O=C(O)c1ccc2c(c1)C1C=CCC1C(c1cccc([N+](=O)[O-])c1)N2 (stereo not drawn) 72%, CC(C)C1Nc2ccc(S(N)(=O)=O)cc2C2C=CCC21 (stereo not drawn) 70%, O=C(O)c1ccc([N+](=O)[O-])c2c1NC(c1ccccc1)C1CC=CC21 (stereo not drawn) 100%, CCOc1ccc(NS(=O)(=O)c2ccc3c(c2)[C@H]2C=CC[C@H]2[C@@H](c2ccc(C(=O)O)cc2)N3)cc1 66%, CC(=O)Oc1ccc(C2Nc3c(C(=O)O)ccc([N+](=O)[O-])c3C3C=CCC32)cc1 (stereo not drawn) 85%, Cc1cc(C)c2c(c1)[C@@H]1C=CC[C@@H]1[C@H](c1ccc(S(=O)(=O)N3CCOCC3)cc1)N2 66%
